According to PubChem BioAssay (NCI):
This is part of a sample that, as a whole, favours compounds with a hit. Of some 79,000 tested, about 15% had one in any assay. Rule as the data show it: active = growth inhibition above about 70%; inactive = the rest.

Columns and labels:
[1] = NCI Yeast Anticancer Drug Screen. Data for the rad50 strain (AID 155);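 also: 0% = growth of vehicle-only cultures of the same strain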; settings: S. cerevisiae rad50 strain growth inhibition; at 50.0 µM; active compounds read high
Summary of the method: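 Readout: growth inhibition relative to vehicle-treated cultures. Compound exposure was carried out in a genetically defined yeast strain deficient in DNA damage repair.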

[2] = NCI Yeast Anticancer Drug Screen. Data for the mec2-1 strain (AID 157); settings: S. cerevisiae mec2-1 strain, at 50.0 µM, active compounds read high
Summary of the method: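 Compounds were applied to mec2-1 yeast cells. Their growth was then compared with that of vehicle-treated cultures to give growth inhibition.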

[3] = NCI Yeast Anticancer Drug Screen. Data for the sgs1 mgt1 strain (AID 161);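 also: 0% = growth of cultures given vehicle only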; settings: S. cerevisiae sgs1 mgt1 strain, at 50.0 µM, active compounds read high
Summary of the method: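 This yeast growth screen uses a strain with defined DNA-repair lesions; compound-treated growth is compared with vehicle-treated growth.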

[4] = NCI Yeast Anticancer Drug Screen. Data for the cln2 rad14 strain (AID 165);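 also: 0% = growth equal to vehicle treated cultures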; settings: S. cerevisiae cln2 rad14 strain, at 50.0 µM, active compounds read high
Summary of the method: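 Strain: cln2 rad14 yeast, altered in cell cycle control and DNA damage repair. Read-out: growth inhibition vs vehicle.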

[5] = NCI Yeast Anticancer Drug Screen. Data for the bub3 strain (AID 167); settings: S. cerevisiae bub3 mutant strain, at 50.0 µM, active compounds read high
Summary of the method: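 Readout: yeast growth inhibition, expressed relative to vehicle-only wells. The test organism is a mutant strain from a panel with lesions in DNA repair or checkpoint genes.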

[6] = NCI Yeast Anticancer Drug Screen. Data for the mlh1 rad18 strain (AID 175); settings: S. cerevisiae mlh1 rad18 strain growth inhibition; at 50.0 µM; active compounds read high
Summary of the method: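 A repair-deficient yeast strain is exposed to test compound, and growth is scored relative to vehicle-treated controls.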

Measured: growth inhibition

Cc1ccc(C(C)C)c(OC(=O)NCCCCCCNC(=O)Oc2cc(C)ccc2C(C)C)c1
inactive: [1] -11% | [2] -4.2% | [3] 10.7% | [4] 11.1% | [5] -7.2% | [6] 9.05%

CCOC(=O)SC1=NC(C)=CC(C)(C)S1
inactive: [1] 2.4% | [2] 6.55% | [3] 18.6% | [4] -10.9% | [5] -3.7% | [6] -4.7%

CCCNN(CCC)C(N)=O
inactive: [1] 0.6% | [2] 13.7% | [3] -5.75% | [4] 2.75% | [5] 24.1% | [6] -7.25%

O=C(O)COc1cccc(O)c1
inactive: [1] -26.4% | [2] -24.2% | [3] -39.6% | [4] -13.1% | [5] -27.9% | [6] -20.1%

CCc1cccc(C)c1NC(=O)CCc1nnc2s/c(=C\c3cccc4ccccc34)c(=O)n12
inactive: [1] 25.6% | [2] 16.5% | [3] 19.8% | [4] 24.5% | [5] 2.1% | [6] 33.2%

CCOC(=O)Nc1nc2ccccc2n1CN1CCN(c2ccccc2)CC1
inactive: [1] 8.4% | [2] 7.75% | [3] -8.7% | [4] 21.3% | [5] 45.3% | [6] 16.9%

CCN1C(NN)=NS(=O)(=O)c2ccccc21
inactive: [1] -31.1% | [2] -7.55% | [3] -15.2% | [4] -19.9% | [5] 8.2% | [6] 10.8%

CC1(C)Cc2oc(=Nc3ccccc3)n(-c3ccccc3)c(=O)c2C1
inactive: [1] 9.95% | [2] 2.15% | [3] 1.9% | [4] -13.2% | [5] 4.6% | [6] 0.15%

CCSc1ccc(C)cc1
inactive: [1] 28.6% | [2] -3.15% | [3] -20.8% | [4] 26.5% | [5] -8.1% | [6] 12.6%

CC(=O)NC1C(OCC(=O)NCCNc2ccc([N+](=O)[O-])c3[nH]c4ccccc4c(=O)c23)C(O)C(CO)OC1(C)OCc1ccccc1 (stereo unspecified)
inactive: [1] -3.9% | [2] -39.9% | [3] -25.6% | [4] 8.65% | [5] -18.4% | [6] -3.4%

OCC1OC(O)CC1O (stereo unspecified)
inactive: [1] -15.2% | [2] -10.5% | [3] -3.9% | [4] 9.05% | [5] -5.75% | [6] -0.05%

CC1=CC(=O)C(c2ccccc2)CC1 (stereo unspecified)
inactive: [1] -0.2% | [2] -5.65% | [3] 14.8% | [4] -32.7% | [5] -0.75% | [6] -5.3%

O=C1Sc2ccccc2Cn2cccc21
inactive: [1] -1.7% | [2] 13% | [3] 13.3% | [4] -19.6% | [5] -6.3% | [6] 8.7%

CCc1ccc2c(c1)CCC(=O)O2
inactive: [1] 0.5% | [2] -15.2% | [3] -4.8% | [4] -23.7% | [5] -13.9% | [6] -7.65%

Cc1ccc(Oc2cc(C)ccc2P(=O)(O)O)cc1
inactive: [1] 6.5% | [2] 1.4% | [3] 22.2% | [4] 26.1% | [5] -23.7% | [6] 23.1%

CCCOc1cc2c(cc1C(C)c1ccc(OCC)cc1)OCO2 (stereo unspecified)
inactive: [1] 36% | [2] -25.8% | [3] -9.3% | [4] 0.9% | [5] -26.8% | [6] -49.8%

CCc1ccc(N=Nc2c(F)c(F)c(N)c(F)c2F)cc1
inactive: [1] 6.1% | [2] -11.3% | [3] 2.4% | [4] 2.85% | [5] 0.55% | [6] 14.3%

CC(=O)OCC1OC(n2c(C)c(N=Nc3ccccc3)c(C)c(C#N)c2=S)C(OC(C)=O)C(OC(C)=O)C1OC(C)=O (stereo unspecified)
inactive: [1] -17.7% | [2] -17.6% | [3] -1.7% | [4] -1% | [5] -10.3% | [6] 14.8%

Cc1cccc(-c2c3ccccc3cc3c2ccc2ccccc23)c1
inactive: [1] 11.9% | [2] -5.35% | [3] -3.55% | [4] -13.8% | [5] 8.7% | [6] -2.65%

Nc1cccc(C(O)c2ccccc2)c1 (stereo unspecified)
inactive: [1] 11.2% | [2] -1.15% | [3] 0.1% | [4] 6.25% | [5] 7.3% | [6] 13.1%

CN(C)[C@@H]1C(=O)C(C(=O)NCNC2CC(C)(C)N(O)C(C)(C)C2)=C(O)C2(O)C(=O)C3=C(O)c4c(O)cccc4[C@@](C)(O)C3CC12 (stereo partly specified)
inactive: [1] -1.2% | [2] 30.6% | [3] 2.55% | [4] -37% | [5] -22.1% | [6] 24.6%
